Results filed as inconclusive are left out. Calls of active or inactive are those of the source. Unless noted, the call rests on the fitted dose curve; in most records, active means well fitted curve in the direction sought with a large enough effect; inconclusive means small, poorly fitted or top-dose-only effect, or another doubt; inactive means no such curve, though single readings can be large; an effect the other way counts as inactive or inconclusive.
Assays:
[1] = biological target: Lysosomal acid glucosylceramidase (Homo sapiens) (UniProt P04062); assay: Glucocerebrosidase-p2 (AID 348; in the data active means potency below about 10 µM; further: potency means the concentration at half of the fitted maximal effect); details: purified GBA, blue fluorogenic substrate, 40 min
In short: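 Normal human glucocerebrosidase (0.2 nM) with blue fluorogenic substrate (80 uM final) in citrate/phosphate pH 5.9 with 10mM sodium taurocholate, 0.01% tween-20; 40 min RT, NaOH/glycine stop; fluorescence Ex 365/Em 440; AC50 from a titration from 0.6 nM upwards.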

[2] = AP1 Signaling Pathway (AID 357; active means well fitted curve in either direction with a large enough effect, not every such curve was filed as active;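 further: ME-180 reporter cells stimulated with EGF at its EC50 level; on the % scale 0 is the no-effect control and ±100 the full control effect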); details: ME-180 AP-1-bla reporter, EGF-induced, beta-lactamase ratio, 5 h; at 7.69 µM (top of the series) unless noted
In short: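 Read-out was the 460nm/530nm emission ratio (excitation 405nm) after CCF4 loading for 2.5 hours at room temperature. Cells carried an AP-1-driven beta-lactamase reporter, were stimulated with EC50 EGF plus compound for 5 hours, and AC50 values came from titrations.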

[3] = biological target: Cytochrome P450 1A2 (Homo sapiens) (UniProt P05177); assay: p450-cyp1a2 (AID 410; calls by dose curve; further: potency means the concentration at half of the fitted maximal effect); details: recombinant CYP1A2, luciferin-ME demethylation, luminescence; series mostly up to 57 µM
In short: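 O-Demethylation of luciferin 6' methyl ether by human CYP1A2 is monitored as luciferase luminescence. Substrate sits at Km (100uM); enzyme is 20nM. Values are scaled to 57 uM furafylline as maximal inhibition.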

[4] = NFAT Signaling Pathway (AID 444; active means well fitted curve in either direction with a large enough effect, not every such curve was filed as active;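 further: carbachol stimulus at about its EC50 of 1 µM final; on the % scale 0 is the no-effect control and ±100 the full control effect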); details: Jurkat NFAT-bla M1, carbachol, beta-lactamase ratio, 5 h; at 7.69 µM (top of the series) unless noted
In short: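 Read-out: CCF4 FRET ratio (460 nm/530 nm) after 1 h RT dye loading, used for %activity and AC50 from titration series. Cells: Jurkat NFAT-β-lactamase/M1 line, treated with compound plus 1 uM carbachol for 5 h, 37 °C.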

[5] = Stat Signaling Pathway (AID 446; active means well fitted curve in either direction with a large enough effect, not every such curve was filed as active;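 further: ME-180 cervical cancer cells given 40 pM IL-6 alongside compound; SIE-controlled beta-lactamase reporter measured as 460/530 nm FRET emission ratio; on the % scale 0 is the no-effect control and ±100 the full control effect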); details: ME-180 (cervical carcinoma) SIE beta-lactamase reporter, IL-6 stimulated, 5 h; at 7.69 µM (top of the series) unless noted
In short: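 Overnight-plated ME-180 cells bearing a STAT Inducible Element beta-lactamase reporter; 5 h co-exposure to compound and 40 pM IL-6; values normalized to 300 pM IL-6 and 125 nM JAK inhibitor controls.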

[6] = biological target: Glucocorticoid receptor (Homo sapiens) (UniProt P04150); assay: GR-GFP Redistribution (AID 450;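 active means compounds whose dose series gives a full or clear partial fitted curve of increased nuclear translocation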; further: potency means the concentration at half of the fitted maximal effect); details: U2OS GR-GFP nuclear translocation, laser cytometry, 2 h
[7] = biological target: Glucocorticoid receptor (Homo sapiens) (UniProt P04150); assay: GR-EFC Redistribution (AID 451; calls by dose curve; further: potency means the concentration at half of the fitted maximal effect); details: CHO-K1 GR-EFC translocation, beta-gal luminescence, 2 h
In short: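 Translocation of GR-ED fusion to nuclear EA restores b-gal, read by luminescence after 1 h room-temperature detection. Engineered CHO-K1 biosensor cells, 1,000/well, exposed 2 h at 37 C to titrations up to 46 uM final.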

[8] = biological target: Mitogen-activated protein kinase 10 (Mus musculus) (UniProt Q61831); assay: JNK3 AlphaScreen Assay (AID 530; active means well fitted curve in either direction with a large enough effect, not every such curve was filed as active;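 further: kinase came from lysate of stimulated human HepG2 cells; signal reports phosphorylation of biotinylated GST-cJun 1-79 at Ser73 with 10 µM ATP; on the % scale 0 is the no-effect control and ±100 the full control effect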); details: JNK3 lysate, c-Jun phosphorylation; series mostly up to 57.1 µM
In short: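 qHTS titrations with 15 min compound pre-incubation before adding ATP (10 uM final). Read-out: AlphaScreen of Ser73-phosphorylated biotin-GST-cJun using HepG2 lysate JNK3 activated by IL-1β and TNFα.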

[9] = biological target: Cytochrome P450 3A4 (Homo sapiens) (UniProt P08684); assay: qHTS Assay for Activators of Cytochrome P450 3A4 (AID 885); details: recombinant CYP3A4, Luciferin-PPXE luminescence, 60 min; series mostly up to 57.1 µM; further: nearly all actives have a fitted effect of over 65% in size
In short: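 Using 20nM recombinant human CYP3A4 in potassium phosphate (200mM), substrate Luciferin-PPXE at 25uM, luminescent luciferin detection followed a 60-min RT NADPH reaction; data scaled to 57 uM ketoconazole.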

[10] = biological target: Dual specificity protein kinase CLK4 (Homo sapiens) (UniProt Q9HAZ1); assay: qHTS Assay for Inhibitors of CDC-like Kinase 4 (Kinase-Glo Assay) (AID 1770); details: recombinant Clk4, Kinase-Glo ATP depletion luminescence; series mostly up to 66.7 µM; further: on the % scale 0 is the no-effect control and ±100 the full control effect; nearly all actives have a fitted effect of over 65% in size
In short: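 Recombinant human Clk4 (25 nM) phosphorylated RS repeat peptide (100 uM) with 1 uM ATP in Tris pH 7.5/MgCl2/EGTA/DTT/Triton buffer for 4.5 h at room temperature. Residual ATP was quantified by Kinase-Glo luciferase luminescence.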

[11] = biological target: Dual specificity protein kinase CLK4 (Homo sapiens) (UniProt Q9HAZ1); assay: qHTS Assay for Inhibitors of CDC-like Kinase 4 (ADP-Glo Assay) (AID 1771); details: recombinant CLK4, ADP-Glo luminescence; series mostly up to 80 µM; further: on the % scale 0 is the no-effect control and ±100 the full control effect; nearly all actives have a fitted effect of over 70% in size
In short: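 Compounds are pin-transferred onto substrate mix (100 uM RS peptide, 1 uM ATP), then 25 nM Clk4 is added. After 1 hr at room temperature, ADP-Glo reagent runs 45 min, detection reagent 30 min, then luminescence is read.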

[12] = biological target: Dual specificity protein kinase CLK4 (Homo sapiens) (UniProt Q9HAZ1); assay: qHTS Assay for Inhibitors of CDC-like Kinase 4 (ADP-FP Assay) (AID 1795); details: Transcreener ADP fluorescence polarization; series mostly up to 50 µM; further: on the % scale 0 is the no-effect control and ±100 the full control effect; nearly all actives have a fitted effect of over 60% in size
In short: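 Recombinant human Clk4 (6.25 nM) phosphorylated RS repeat peptide (100 uM) with 1 uM ATP in Tris pH 7.5/MgCl2/EGTA/DTT/Triton buffer for one hour. ADP was quantified by Transcreener competitive fluorescence polarization against an ADP calibration curve.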

[13] = biological target: Ubiquitin carboxyl-terminal hydrolase 1 (Homo sapiens) (UniProt O94782); assay: Inhibitors of USP1/UAF1: Pilot qHTS (AID 504865); details: purified USP1/UAF1, Ub-rhodamine cleavage fluorescence; series mostly up to 54.9 µM;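 further: rhodamine fluorescence freed from ubiquitin-rhodamine substrate followed over time; top concentration of the series differs between compounds; on the % scale 0 is the no-effect control and ±100 the full control effect; nearly all actives have a fitted effect of over 35% in size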
In short: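 USP1/UAF1 complex (1nM) preincubated with compound 15 min at room temperature, then Ub-Rho substrate (150nM final) added. Fluorescence read kinetically at 480/540 nm, 6 reads every 60 seconds. Buffer: 50mM HEPES pH 7.8, 0.5mM EDTA, 0.1 mg/ml BSA, 1mM TCEP, 0.01% Tween-20.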

[14] = Primary qHTS for small molecule stabilizers of the endoplasmic reticulum resident proteome: Secreted ER Calcium Modulated Protein (SERCaMP) assay (AID 1508630); details: SH-SY5Y GLuc-SERCaMP (Gaussia luciferase released on ER calcium loss) secretion, thapsigargin, luminescence; series mostly up to 38.4 µM; further: on the % scale 0 is the no-effect control and ±100 the full control effect
In short: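 The SH-SY5Y reporter protocol was run at 3 concentrations up to 38.3 uM (primary) or 11 concentrations (follow-up): 16 h compound, 100 nM thapsigargin for 4 h, then extracellular luciferase luminescence.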

[15] = biological target: Cytochrome P450 2C9 (Homo sapiens) (UniProt P11712); assay: qHTS Assay for Inhibitors and Substrates of Cytochrome P450 2C9 (AID 883); details: recombinant CYP2C9, luciferin-H luminescence, 60 min; series mostly up to 57.1 µM; further: potency means the concentration at half of the fitted maximal effect; nearly all actives have a fitted effect of over 60% in size
In short: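 Inhibition of CYP2C9 is scored as loss of luminescence, with 57uM sulphaphenazole defining 100% inhibition. Substrate Luciferin-H is used at 100uM, equal to its KM; enzyme at 10nM in 25mM KPO4, 60 min at 37C with NADPH regeneration.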

[16] = biological target: Cytochrome P450 3A4 (Homo sapiens) (UniProt P08684); assay: qHTS Assay for Inhibitors and Substrates of Cytochrome P450 3A4 (AID 884); details: recombinant CYP3A4, Luciferin-PPXE luminescence; series mostly up to 57.1 µM; further: potency means the concentration at half of the fitted maximal effect; nearly all actives have a fitted effect of over 50% in size
In short: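 Luminescent readout of luciferin produced by CYP3A4 (20 nM) dealkylation of Luciferin-PPXE, 25 uM (its KM). NADPH-driven reaction ran 60 min at RT after 10 min compound preincubation; data scaled to 57 uM ketoconazole as 100% inhibition.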

[17] = biological target: Cytochrome P450 2C19 (Homo sapiens) (UniProt P33261); assay: qHTS Assay for Inhibitors and Substrates of Cytochrome P450 2C19 (AID 899); details: recombinant CYP2C19, luciferin-H EGE luminescence; series mostly up to 57.1 µM; further: potency means the concentration at half of the fitted maximal effect; nearly all actives have a fitted effect of over 60% in size
In short: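 5nM enzyme + 10uM Luciferin-H EGE (=KM), 50mM KPO4; cpd pin-transferred, 10 min 37C; NADPH regen, 60 min 37C; stopped w/ luciferin detection reagent, 20 min; luminescence. Normalized to 57uM ketoconazole (AC100).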

Chain of Dual specificity protein kinase CLK4 (Homo sapiens) (Q9HAZ1 whole entry, looked up): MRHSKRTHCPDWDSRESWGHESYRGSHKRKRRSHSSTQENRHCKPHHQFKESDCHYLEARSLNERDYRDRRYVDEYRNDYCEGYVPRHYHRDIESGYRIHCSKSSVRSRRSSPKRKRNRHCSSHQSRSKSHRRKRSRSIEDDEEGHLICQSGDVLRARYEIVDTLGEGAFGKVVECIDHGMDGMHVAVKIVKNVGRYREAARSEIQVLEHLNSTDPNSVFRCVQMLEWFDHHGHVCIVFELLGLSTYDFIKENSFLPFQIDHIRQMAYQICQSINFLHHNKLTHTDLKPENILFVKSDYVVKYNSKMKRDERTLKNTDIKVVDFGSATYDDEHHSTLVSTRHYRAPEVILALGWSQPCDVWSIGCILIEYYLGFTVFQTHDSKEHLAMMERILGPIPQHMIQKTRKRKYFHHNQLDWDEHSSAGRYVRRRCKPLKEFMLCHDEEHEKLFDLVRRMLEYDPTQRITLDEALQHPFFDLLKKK
Chain of Cytochrome P450 3A4 (Homo sapiens) (P08684 whole entry, looked up): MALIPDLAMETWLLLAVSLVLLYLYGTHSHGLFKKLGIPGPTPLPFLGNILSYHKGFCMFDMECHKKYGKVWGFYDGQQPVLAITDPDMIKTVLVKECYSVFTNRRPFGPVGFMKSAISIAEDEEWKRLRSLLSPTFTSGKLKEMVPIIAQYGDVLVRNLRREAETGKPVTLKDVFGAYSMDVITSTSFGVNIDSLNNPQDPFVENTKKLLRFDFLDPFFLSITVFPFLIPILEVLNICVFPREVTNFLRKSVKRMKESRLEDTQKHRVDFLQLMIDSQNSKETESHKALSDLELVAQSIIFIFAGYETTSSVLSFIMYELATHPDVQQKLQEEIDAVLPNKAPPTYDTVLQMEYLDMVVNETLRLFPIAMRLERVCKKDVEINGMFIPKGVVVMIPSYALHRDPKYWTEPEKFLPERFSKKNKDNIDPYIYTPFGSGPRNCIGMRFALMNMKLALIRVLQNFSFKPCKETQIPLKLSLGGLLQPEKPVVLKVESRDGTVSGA
Chain of Glucocorticoid receptor (Homo sapiens) (P04150 whole entry, looked up, the tested form may be a part): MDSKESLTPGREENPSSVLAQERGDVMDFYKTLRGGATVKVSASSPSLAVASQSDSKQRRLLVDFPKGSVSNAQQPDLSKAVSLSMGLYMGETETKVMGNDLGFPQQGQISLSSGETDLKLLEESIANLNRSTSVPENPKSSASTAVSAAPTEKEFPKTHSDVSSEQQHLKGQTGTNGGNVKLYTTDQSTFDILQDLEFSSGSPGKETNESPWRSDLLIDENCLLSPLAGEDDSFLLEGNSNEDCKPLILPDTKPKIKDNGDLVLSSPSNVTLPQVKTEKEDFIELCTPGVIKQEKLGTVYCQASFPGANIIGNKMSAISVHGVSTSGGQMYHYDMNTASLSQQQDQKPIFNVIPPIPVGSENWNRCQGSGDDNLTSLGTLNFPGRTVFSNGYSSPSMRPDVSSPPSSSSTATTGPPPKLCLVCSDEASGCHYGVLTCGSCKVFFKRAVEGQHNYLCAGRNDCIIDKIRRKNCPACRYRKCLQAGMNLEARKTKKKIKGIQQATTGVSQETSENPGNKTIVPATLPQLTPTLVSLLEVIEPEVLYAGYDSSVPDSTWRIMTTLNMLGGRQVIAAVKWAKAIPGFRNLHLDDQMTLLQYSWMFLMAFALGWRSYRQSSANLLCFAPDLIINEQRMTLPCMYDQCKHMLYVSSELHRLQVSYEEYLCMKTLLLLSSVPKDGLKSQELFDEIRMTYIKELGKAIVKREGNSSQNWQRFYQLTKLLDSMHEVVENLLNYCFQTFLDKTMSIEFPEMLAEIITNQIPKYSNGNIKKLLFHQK
Chain of Lysosomal acid glucosylceramidase (Homo sapiens) (P04062 whole entry, looked up): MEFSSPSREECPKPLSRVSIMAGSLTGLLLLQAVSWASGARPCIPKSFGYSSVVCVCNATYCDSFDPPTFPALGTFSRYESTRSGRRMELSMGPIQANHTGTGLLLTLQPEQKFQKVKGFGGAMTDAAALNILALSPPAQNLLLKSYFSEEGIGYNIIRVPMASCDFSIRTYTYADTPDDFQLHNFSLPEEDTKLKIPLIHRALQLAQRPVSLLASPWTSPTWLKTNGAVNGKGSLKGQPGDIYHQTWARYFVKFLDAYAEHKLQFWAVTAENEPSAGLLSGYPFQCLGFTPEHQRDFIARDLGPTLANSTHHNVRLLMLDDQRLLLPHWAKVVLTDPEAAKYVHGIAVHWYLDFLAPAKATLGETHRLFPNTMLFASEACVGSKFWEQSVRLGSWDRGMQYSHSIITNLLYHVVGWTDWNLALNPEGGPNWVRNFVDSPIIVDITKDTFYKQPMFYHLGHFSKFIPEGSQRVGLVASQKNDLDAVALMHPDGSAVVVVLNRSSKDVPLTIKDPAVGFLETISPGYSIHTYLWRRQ
Chain of Cytochrome P450 1A2 (Homo sapiens) (P05177 whole entry, looked up): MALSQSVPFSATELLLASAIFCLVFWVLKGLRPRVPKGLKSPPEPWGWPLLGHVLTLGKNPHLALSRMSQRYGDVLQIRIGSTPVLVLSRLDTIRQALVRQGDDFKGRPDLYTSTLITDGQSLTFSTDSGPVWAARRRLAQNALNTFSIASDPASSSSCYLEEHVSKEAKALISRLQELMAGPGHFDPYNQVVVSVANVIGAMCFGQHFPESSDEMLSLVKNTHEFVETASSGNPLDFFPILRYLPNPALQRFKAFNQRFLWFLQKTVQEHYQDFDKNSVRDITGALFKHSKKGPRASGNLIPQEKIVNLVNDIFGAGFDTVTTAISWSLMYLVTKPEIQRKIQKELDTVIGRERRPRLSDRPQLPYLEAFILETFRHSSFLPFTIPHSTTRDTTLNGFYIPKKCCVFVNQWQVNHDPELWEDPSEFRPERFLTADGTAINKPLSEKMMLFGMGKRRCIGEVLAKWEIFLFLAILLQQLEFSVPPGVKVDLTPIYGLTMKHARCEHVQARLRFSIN
Chain of Ubiquitin carboxyl-terminal hydrolase 1 (Homo sapiens) (O94782 whole entry, looked up): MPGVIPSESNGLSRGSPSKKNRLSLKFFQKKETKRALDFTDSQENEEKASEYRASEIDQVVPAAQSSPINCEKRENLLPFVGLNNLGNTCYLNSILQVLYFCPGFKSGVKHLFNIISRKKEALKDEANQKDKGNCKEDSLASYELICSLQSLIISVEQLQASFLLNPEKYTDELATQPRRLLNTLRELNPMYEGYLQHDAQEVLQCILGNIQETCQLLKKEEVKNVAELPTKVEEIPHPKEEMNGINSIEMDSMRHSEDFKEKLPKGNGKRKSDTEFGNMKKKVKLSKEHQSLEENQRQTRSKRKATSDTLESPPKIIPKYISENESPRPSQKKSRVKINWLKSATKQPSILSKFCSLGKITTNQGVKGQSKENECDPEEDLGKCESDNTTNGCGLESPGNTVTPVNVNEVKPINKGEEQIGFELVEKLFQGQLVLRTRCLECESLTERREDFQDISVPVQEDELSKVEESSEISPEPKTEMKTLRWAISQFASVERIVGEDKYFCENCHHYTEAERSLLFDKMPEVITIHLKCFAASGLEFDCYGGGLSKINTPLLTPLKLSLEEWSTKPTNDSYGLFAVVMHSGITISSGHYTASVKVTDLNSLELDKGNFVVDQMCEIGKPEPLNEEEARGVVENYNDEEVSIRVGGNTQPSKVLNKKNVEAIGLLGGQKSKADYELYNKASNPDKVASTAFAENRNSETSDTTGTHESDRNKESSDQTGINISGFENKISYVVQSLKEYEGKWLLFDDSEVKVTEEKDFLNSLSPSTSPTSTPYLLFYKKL
Chain of Cytochrome P450 2C19 (Homo sapiens) (P33261 whole entry, looked up): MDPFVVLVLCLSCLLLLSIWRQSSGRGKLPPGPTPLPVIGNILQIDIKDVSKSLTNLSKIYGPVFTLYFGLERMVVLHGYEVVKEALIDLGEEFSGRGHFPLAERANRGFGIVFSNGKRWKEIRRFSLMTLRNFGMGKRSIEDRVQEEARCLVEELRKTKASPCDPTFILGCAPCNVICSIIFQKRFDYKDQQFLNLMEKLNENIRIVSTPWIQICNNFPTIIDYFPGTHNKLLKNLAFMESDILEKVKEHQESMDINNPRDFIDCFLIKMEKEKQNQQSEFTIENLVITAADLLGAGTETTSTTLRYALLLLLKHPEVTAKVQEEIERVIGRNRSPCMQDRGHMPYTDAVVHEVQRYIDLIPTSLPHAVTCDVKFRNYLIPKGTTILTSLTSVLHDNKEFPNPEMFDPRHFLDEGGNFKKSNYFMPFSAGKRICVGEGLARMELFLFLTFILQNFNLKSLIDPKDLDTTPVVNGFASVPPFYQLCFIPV
Chain of Cytochrome P450 2C9 (Homo sapiens) (P11712 whole entry, looked up): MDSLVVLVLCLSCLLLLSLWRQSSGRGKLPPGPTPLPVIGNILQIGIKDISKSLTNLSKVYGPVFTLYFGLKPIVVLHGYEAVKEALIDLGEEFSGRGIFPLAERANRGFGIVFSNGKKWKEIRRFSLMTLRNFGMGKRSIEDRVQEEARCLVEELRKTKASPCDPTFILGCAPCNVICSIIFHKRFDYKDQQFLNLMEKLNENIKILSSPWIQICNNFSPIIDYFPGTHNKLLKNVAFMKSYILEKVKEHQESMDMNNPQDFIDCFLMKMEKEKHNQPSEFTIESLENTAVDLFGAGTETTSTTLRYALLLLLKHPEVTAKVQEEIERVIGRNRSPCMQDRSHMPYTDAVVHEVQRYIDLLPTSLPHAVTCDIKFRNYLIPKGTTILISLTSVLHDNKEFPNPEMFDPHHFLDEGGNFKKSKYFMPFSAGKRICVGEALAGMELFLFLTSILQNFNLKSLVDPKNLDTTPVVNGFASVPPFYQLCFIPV

c1ccc(CNc2nc(-c3ccc4c(c3)OCO4)nc3ccccc23)cc1
active: Potency [3] 0.501 µM
inactive: Potency [1] > 11.4 µM | activity change, negative = inhibition [2] -7.19% | activity change, negative = inhibition [4] -23.9% | activity, negative = inhibition [5] -13% | Potency [6] > 46 µM | Potency [7] > 46 µM | Potency [8] | Potency [9] | Potency [10] | Potency [11] | Potency [12] | Potency [13] | outcome [14]

COc1ccc(-c2nc3cnc(N(C)C)nc3n(C[C@H]3CCCO3)c2=O)cc1
inactive: Potency [1] > 11.4 µM | activity change, negative = inhibition [2] 1.23% | activity change, negative = inhibition [4] -3.89% | activity, negative = inhibition [5] 2.75% | Potency [6] > 9.22 µM | Potency [7] > 46 µM | Potency [9] | Potency [10] | Potency [11] | Potency [12] | Potency [13] | outcome [14]
active: Potency [3] 3.16 µM

COc1ccccc1CCn1c(=O)c(-c2ccc(F)c(F)c2)nc2cncnc21
active: Potency [3] 2 µM | Potency [15] 6.31 µM | Potency [16] 3.16 µM | Potency [17] 1.26 µM
inactive: Potency [1] > 11.4 µM | activity change, negative = inhibition [2] -18.1% | activity change, negative = inhibition [4] 1.01% | activity, negative = inhibition [5] 10.7% | Potency [6] > 9.22 µM | Potency [7] > 46 µM | Potency [8] | Potency [9] | Potency [10] | Potency [11] | Potency [12] | Potency [13] | outcome [14]

Source: PubChem BioAssay (NCATS)
